Laboratory results reported in PubChem BioAssay AID1851 (National Center for Advancing Translational Sciences (NCATS), 2009).
Among all 16,000 compounds or so, about 5,700 (36%) were called active. Roughly 24% stayed inconclusive and do not appear here. Calls come from the whole dose curve; as a rule, active = well fitted curve in the direction sought with a large enough effect; inconclusive = small, poorly fitted or top-dose-only effect, or effect the other way; inactive = no such curve, though single readings can be large or run the other way. This is one part of the list.

These molecules were tested against Cytochrome P450 1A2 (Homo sapiens) (UniProt P05177) (assay: Cytochrome panel assay with activity outcomes). Details: recombinant CYP, pro-luciferin dealkylation, luminescence, p450-cyp1a2; series mostly up to 57.1 µM.
% is set by controls: 0 for no effect and ±100 for the full control effect.

Chain of Cytochrome P450 1A2 (Homo sapiens) (P05177 whole entry, looked up): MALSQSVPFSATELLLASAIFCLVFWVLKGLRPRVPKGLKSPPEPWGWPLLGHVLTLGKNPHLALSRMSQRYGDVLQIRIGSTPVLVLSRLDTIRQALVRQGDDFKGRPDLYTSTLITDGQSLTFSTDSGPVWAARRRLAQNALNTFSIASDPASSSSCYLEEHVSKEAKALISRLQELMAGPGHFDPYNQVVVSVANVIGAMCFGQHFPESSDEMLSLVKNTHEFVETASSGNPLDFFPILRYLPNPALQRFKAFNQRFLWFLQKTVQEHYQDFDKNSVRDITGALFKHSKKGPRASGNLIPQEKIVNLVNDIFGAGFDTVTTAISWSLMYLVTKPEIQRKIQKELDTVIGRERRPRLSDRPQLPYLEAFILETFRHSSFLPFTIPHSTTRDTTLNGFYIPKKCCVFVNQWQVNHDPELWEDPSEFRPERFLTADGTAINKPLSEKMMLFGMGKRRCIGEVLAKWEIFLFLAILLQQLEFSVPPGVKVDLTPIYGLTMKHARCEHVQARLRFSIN

Compound | AC50 | activity, negative = inhibition
O=C1c2ccccc2C(=O)N1CCCCN(C(=O)c1ccc([N+](=O)[O-])cc1)c1ccc(Cl)cc1 | inactive | –
CC(=O)N1CCC2(CC1)CN(c1ccccc1)C2 | inactive | –
Cc1nc2cnc(Nc3ccccc3)nc2n(C2CC2)c1=O | 1000 nM (active) | –
CCC(CC)c1nnc(NC(=O)COc2ccc3c(C)cc(=O)oc3c2)s1 | inactive | –
COc1ccc(CNC(=O)C(c2ccc(C)cc2)N(Cc2cccs2)C(=O)c2ccc3c(c2)OCCO3)cc1 (configuration not stated) | inactive | –
CN(C)C(=O)CSC1c2ccccc2C(=O)N1c1ccccc1 (configuration not stated) | 12600 nM (active) | –
CCNc1ncc2ncc(=O)n(C[C@H]3CCCO3)c2n1 | 10000 nM (active) | –
C/C(CCN1CCCCc2nc(C)c(C)cc21)=N\O[C@@H](C)c1cc(-c2c(C)cc(C)cc2C)no1 | – | 2.23% [at 11.4 µM] (inactive)
CC(=O)Nc1ccc2c(c1)OCCOCCOc1cc(NC(C)=O)ccc1OCCOCCOCCO2 | inactive | –
Cc1cccc(CNc2cc(-c3ccccc3Cl)ncn2)c1 | 3160 nM (active) | –
O=C(CCCN1CC=C(n2c(=O)[nH]c3ccccc32)CC1)c1ccc(F)cc1 | inactive | –
O=C(Nc1ccc2c(c1)OCCO2)c1cc2sccc2n1Cc1ccc(F)cc1 | 4470 nM (active) | –
C[C@@]1(C(NC(=O)Cc2ccccc2)c2ccc(-c3ccccc3)cc2)C[C@H]1C1CCCCC1 (some centres not stated) | inactive | –
CCCCCCCCC(=O)N/N=C/c1ccccn1 | 4470 nM (active) | –
N#Cc1cccc(-c2ccc3ncnc(N4CCNCC4)c3c2)c1 | 631 nM (active) | –
CCNc1ncc2nc(-c3cc(F)cc(F)c3)c(=O)n(C)c2n1 | 2000 nM (active) | –
O=C(C1CCN(S(=O)(=O)N2CCOCC2)CC1)N1CCN(c2ccccc2)CC1 | inactive | –
O=C(C(Cc1ccccc1)N1C(=O)C2C3CCC(C3)C2C1=O)N1CCCCC1 (configuration not stated) | inactive | –
CN(C)c1ncc2nc(-c3ccc(Cl)cc3)c(=O)n(Cc3cccs3)c2n1 | 1580 nM (active) | –
O=C(Nc1cccc(F)c1)N1CCCC2(CCN(C(=O)c3cnccn3)CC2)C1 | inactive | –
Cc1cnc(CNc2ncnc3ccc(-c4cccc(C#N)c4)cc23)cn1 | 398 nM (active) | –
Cn1c(C(=O)Nc2ccccc2)cc2sccc21 | 8910 nM (active) | –
COc1ccc(-c2nc3cnc(N4CCN(C)CC4)nc3n(CCC#N)c2=O)cc1 | inactive | –
CCn1c(SCC(=O)OC)nnc1C1CCCCC1 | inactive | –
Cc1ccc(NC(=O)c2sccc2SCc2cccc(C(F)(F)F)c2)cc1 | 2820 nM (active) | –

Compound | AC50 | activity, negative = inhibition
COc1ccc(OC)c(NC(=O)Cn2cccc2)c1 | 6310 nM (active) | –
O=C(c1cccc(F)c1)N1CCC[C@@]2(CCN(c3ccncc3)C2)C1 | inactive | –
COc1cccc(-c2nc(NCc3ccccc3OC)c3ccccc3n2)c1 | 631 nM (active) | –
Clc1cccc(N/N=C/c2ccc(N3CCOCC3)cc2)c1 | 2510 nM (active) | –
N=C(N)c1ccc(N=Nc2c(O)ccc3c2[nH]c2ccccc23)cc1 | 1580 nM (active) | –
Cc1ccc(C2(C)NC(=O)N(CC(=O)Nc3cc(C)on3)C2=O)cc1 (configuration not stated) | inactive | –
COc1ccc2c3c([nH]c2c1)[C@@H]1C[C@@H]2[C@@H](C[C@H](O)[C@H](OC)[C@H]2C(=O)O)CN1CC3 | inactive | –
N#Cc1cccc(-c2cc(NCc3cccs3)ncn2)c1 | 794 nM (active) | –
O=C(NC1CCCC1)c1cnn2c(C(F)(F)F)cc(-c3ccco3)nc12 | 2240 nM (active) | –
N#Cc1cccc(-c2ccc3ncnc(NC4CCNCC4)c3c2)c1 | 15800 nM (active) | –
COc1ccc([C@@H]2CC(=O)c3c(O)cc(O[C@H]4O[C@@H](CO[C@H]5O[C@@H](C)[C@@H](O)[C@@H](O)[C@@H]5O)[C@@H](O)[C@@H](O)[C@@H]4O)cc3O2)cc1O | inactive | –
O=C(c1ccccc1)c1cc(F)c(N2CCOCC2)cc1Cl | 11200 nM (active) | –
Cc1ccc2nc(/C(C#N)=C\c3ccc(OC(=O)c4cccs4)cc3)[nH]c2c1 | 2510 nM (active) | –
C=C[C@@]1(C)CC(=O)[C@@]2(O)[C@@]3(C)[C@@H](O)CCC(C)(C)[C@@H]3[C@H](OC(=O)CCN(C)C)[C@H](OC(C)=O)[C@@]2(C)O1 | inactive | –
COc1cccc(-c2ccc3ncnc(NC4CC4)c3c2)c1 | 200 nM (active) | –
Cc1ccccc1CS(=O)(=O)Cc1ccc(C(=O)NCc2cccnc2)o1 | 10000 nM (active) | –
Oc1ccccc1C1Nc2cccc3cccc(c23)N1 | 1000 nM (active) | –
CCCn1nc2cc(C(=O)NCCCCc3ccccc3)ccc2c1OCC | inactive | –
O=C(c1ccncc1)N1CCC2(CC1)CN(Cc1cc(C(F)(F)F)cc(C(F)(F)F)c1)C2 | inactive | –
Clc1ccc(-c2csc(N3CCC(c4ccccc4)C3)n2)cc1 (configuration not stated) | 3550 nM (active) | –
C=C(NC(=O)C(=C)NC(=O)c1csc(C2=N[C@@H]3c4csc(n4)[C@@H]4NC(=O)c5csc(n5)[C@@H]([C@](C)(O)[C@H](C)O)NC(=O)[C@@H]5CSC(=N5)/C(=C/C)NC(=O)[C@@H]([C@H](C)O)NC(=O)c5csc(n5)[C@]3(CC2)NC(=O)[C@@H](C)NC(=O)C(=C)NC(=O)[C@@H](C)NC(=O)[C@@H]([C@@H](C)CC)N[C@H]2C=Cc3c([C@H](C)O)cc(nc3[C@@H]2O)C(=O)O[C@H]4C)n1)C(N)=O | inactive | –
Cc1cc(C)nc(Nc2n[nH]c(COc3cccc4ccccc34)n2)n1 | 15800 nM (active) | –
Cc1cc2cc3c(C)cc(=O)oc3c(C)c2o1 | 1000 nM (active) | –
COCCNC(=O)c1ccc2c(c1)nc(C)n2-c1cc(OC)c(OC)c(OC)c1 | inactive | –
Cc1cnc(CNc2cc(-c3ccc(C(=O)N(C)C)cc3)ncn2)cn1 | inactive | –

Compound | AC50 | activity, negative = inhibition
CC1=CC(=O)C=CC1(C)C(Cl)(Cl)Cl (configuration not stated) | inactive | –
CC(=O)NCCNc1nc(-c2ccc(N(C)C)cc2)nc2ccccc12 | 3160 nM (active) | –
COc1ccc2[nH]cc(CCNc3cc(-c4ccccc4C)ncn3)c2c1 | 1000 nM (active) | –
O=C(Nc1cccn(Cc2ccc(F)cc2)c1=O)NC1CCCCC1 | 22400 nM (active) | –
O=S1(=O)C=C(N2CCOCC2)c2ccccc21 | 14100 nM (active) | –
Cc1cc(C)c2nc(-c3ccccn3)cc(C(=O)Nc3ccc(S(=O)(=O)Nc4cc(C)on4)cc3)c2c1 | inactive | –
C1CCC(N=C(NC23CC4CC(CC(C4)C2)C3)N2CCOCC2)CC1 | inactive | –
CC(=O)OCC1=C(C(=O)O)N2C(=O)[C@@H](NC(=O)CSc3ccncc3)[C@@H]2SC1 | inactive | –
Nc1c(O)cccc1C(=O)C[C@@H](N)C(=O)O | – | -7.38% [at 25.6 µM] (inactive)
Cc1ccc(OC(=O)c2oc3ccc(F)cc3c2C)c(C)c1 | 2510 nM (active) | –
Cn1c(=O)c2c(nc(C(=N)SCC(=O)O)n2C)n(C)c1=O | 1260 nM (active) | –
O=C(O)COc1c(Cl)cc(Cl)c2cccnc12 | – | -1.3% [at 2.29 µM] (inactive)
Clc1ccccc1-c1cc(NCc2cccnc2)ncn1 | 3160 nM (active) | –
Cc1ccc(C(=O)C2CCNCC2)cc1 | inactive | –
CN(N=O)c1ccc(/C=C\c2ccnc3ccccc23)cc1 | 158 nM (active) | –
O=C(O)c1ccccc1OP(=O)(O)O | inactive | –
CCNC(=S)NNC(=O)c1cc(C)on1 | inactive | –
Cc1cc(NCCO)c2ccccc2n1 | inactive | –
O=C(CNC(=O)c1ccccc1)NCC(=O)OCc1ccc(Cl)cc1 | inactive | –
Cc1ccc(C)c(Cn2c(C(=O)OC(C)C)cc3c2ccn3C)c1 | 12600 nM (active) | –
Clc1ccc(-c2nc3ncccn3c2Nc2ccc3c(c2)OCCO3)cc1 | 6310 nM (active) | –
O=C(Nc1ccc2ncccc2c1)Nc1ccc2ncccc2c1 | – | -28.5% [at 2.29 µM] (inactive)
O=C1C=C(Nc2nc(C(=O)O)cc(=O)[nH]2)c2ccccc2C1=O | – | -15.8% [at 2.29 µM] (inactive)
Cc1cc(C)cc(N(C(=O)Cc2cccs2)C(C(=O)NC2CCCCC2)c2ccccn2)c1 (configuration not stated) | inactive | –
O=C(CCCCC(=O)Nc1c(I)cc(I)c(C(=O)O)c1I)Nc1c(I)cc(I)c(C(=O)O)c1I | inactive | –

Compound | AC50 | activity, negative = inhibition
COc1ccc(Cc2nnc(NC(=O)c3ccc(Cl)c([N+](=O)[O-])c3)s2)cc1 | inactive | –
NC(=O)N1c2ccccc2C=Cc2ccccc21 | – | -6.61% [at 25.6 µM] (inactive)
O=C(O)c1cc(C(=O)C(=O)c2cc(C(=O)O)c(O)c3ccccc23)c2ccccc2c1O | – | -6.52% [at 11.4 µM] (inactive)
Cn1cc(/C=C2/SC(=O)N(CC(=O)Nc3ccc4c(c3)OCO4)C2=O)c2ccccc21 | inactive | –
CCCCCC(=O)N1CCCC(c2nc(-c3ccc(OC)cc3)no2)C1 (configuration not stated) | 3160 nM (active) | –
CC(C)(C)OC(=O)N1CCCC1C(=O)NCCc1ccccc1 (configuration not stated) | inactive | –
CCC(=O)NNC(=O)CCC(=O)Nc1ccccc1 | inactive | –
CS(=O)(=O)Nc1cccc(-c2nc(NCc3cccs3)c3ccccc3n2)c1 | 1000 nM (active) | –
CN(CCCNC(=O)c1cccn2c(=O)c3ccccc3nc12)Cc1ccccc1 | 14100 nM (active) | –
CCCCOc1ccc(CC(=O)NO)cc1 | 1580 nM (active) | –
O=C1c2ccccc2C2=Nc3ccccc3SC(c3ccccc3F)C12 (configuration not stated) | 1410 nM (active) | –
O=c1c(-c2ccc(F)cc2)nc2cnc(N3CCNCC3)nc2n1C1CC1 | 2510 nM (active) | –
O=S(=O)(c1ccccc1)N1CCC2(CC1)CN(c1ccccn1)C2 | inactive | –
CC(SCc1cn2cc(Cl)ccc2n1)C(=O)O (configuration not stated) | inactive | –
COn1c(SCc2cccc(Cl)c2)nc2ccccc2c1=O | 1260 nM (active) | –
COc1ccc(-c2cc(C(F)(F)F)n3nc(C(=O)N4CCCCC4)cc3n2)cc1 | 15800 nM (active) | –
NC[C@@H]1O[C@H](O[C@@H]2[C@H](O[C@@H]3O[C@H](CO)[C@@H](COC[C@H]4O[C@@H](CN)[C@@H](O)[C@@H](O)[C@@H]4N)[C@@H]3O)[C@@H](O)[C@@H](N)C[C@H]2N)[C@@H](N)[C@H](O)[C@@H]1O | inactive | –
CC(C)=CCC/C(C)=C/CO/N=C1/C[C@@H](O)[C@@H](O)[C@@H]2[C@@H]3C(=O)N(C4CCCCC4)C(=O)[C@H]3CC[C@@H]12 | – | -3% [at 11.4 µM] (inactive)
CC(=O)NNC(=O)CCC(=O)Nc1ccccc1 | inactive | –
COc1ccccc1CNc1nc(-c2c(C)noc2C)nc2ccccc12 | 631 nM (active) | –
COC(=O)[C@H](C)NC(=O)[C@@H](C)CO | – | -7.75% [at 11.4 µM] (inactive)
CCCN=Cc1c(CCC)[nH]n(-c2nc3ccccc3s2)c1=O | 562 nM (active) | –
